Results filed as inconclusive are left out. Calls of active or inactive are those of the source. Unless noted, calls come from the whole dose curve; as a rule, active = well fitted curve in the direction sought with a large enough effect; inconclusive = small, poorly fitted or top-dose-only effect, or another doubt; inactive = no such curve, though single readings can be large; an effect the other way counts as inactive or inconclusive.
How the values were obtained:
UISO = experiment: qHTS assay to identify novel small-molecules to repurpose for Merkel cell carcinoma treatment (AID 1296009); conditions: MCC and control cell lines, CellTiter-Glo viability, 72 h; series mostly up to 46 µM; note: % is set by controls: 0 for no effect and ±100 for the full control effect; nearly all actives have a fitted effect of over 60% in size
Outline: (§1)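 After compound transfer in DMSO, plates were kept 72 hr at 37 degree celsius. Luminescent ATP signal from CellTiter-Glo served as viability measure, normalized against DMSO and no-cell controls.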

WaGa = experiment: as above; conditions: MCC and control cell lines, CellTiter-Glo viability, 72 h; series mostly up to 46 µM
Outline: as §1

C33A = experiment: Primary qHTS to identify gynecologic anti-cancer compounds using libraries of approved drugs and bioactive compounds (AID 1345084); conditions: Gynecologic cancer cell panel viability, ATPlite luminescence, 48 h; series mostly up to 57.5 µM; note: % is set by controls: 0 for no effect and ±100 for the full control effect; nearly all actives have a fitted effect of over 55% in size
Outline: (§2)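 Cells, 1,000 per well, were allowed to settle for 16 h at 37 C before compound addition. Five concentrations were tested for 48 h, and viability was read by ATPlite luminescence after 15 min at room temperature.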

CAOV3 = experiment: as above; conditions: Gynecologic cancer cell panel viability, ATPlite luminescence, 48 h; series mostly up to 57.5 µM
Outline: as §2

CASKI = experiment: as above; conditions: Gynecologic cancer cell panel viability, ATPlite luminescence, 48 h; series mostly up to 57.5 µM
Outline: as §2

Es-2 = experiment: as above; conditions: Gynecologic cancer cell panel viability, ATPlite luminescence, 48 h; series mostly up to 57.5 µM
Outline: as §2

HeLa = experiment: as above; conditions: Gynecologic cancer cell panel viability, ATPlite luminescence, 48 h; series mostly up to 57.5 µM
Outline: as §2

Hek293T = experiment: as above; conditions: Gynecologic cancer cell panel viability, ATPlite luminescence, 48 h, control line for the selectivity index; series mostly up to 57.5 µM
Outline: as §2

OV90 = experiment: as above; conditions: Gynecologic cancer cell panel viability, ATPlite luminescence, 48 h; series mostly up to 57.5 µM
Outline: as §2

PA-1 = experiment: as above; conditions: Gynecologic cancer cell panel viability, ATPlite luminescence, 48 h; series mostly up to 57.5 µM
Outline: as §2

Tov-21-G = experiment: as above; conditions: Gynecologic cancer cell panel viability, ATPlite luminescence, 48 h; series mostly up to 57.5 µM
Outline: as §2

Tov112D = experiment: as above; conditions: Gynecologic cancer cell panel viability, ATPlite luminescence, 48 h; series mostly up to 57.5 µM
Outline: as §2

[1] = Drug repurposing screens with cells derived from glioblastoma tumor samples (AID 1345199); conditions: GBM patient neurospheres viability, ATP luminescence, 48 h; note: % is set by controls: 0 for no effect and ±100 for the full control effect; nearly all actives have a fitted effect of over 40% in size
Outline: (§3)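 Four patient lines of CD133+ GBM neurospheres were screened at several concentrations; hits were retested in those lines plus three slower-growing GBM lines, using 48-hour treatment and ATP-based viability.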

astro = experiment: as above; conditions: viability, ATP luminescence, 48 h; series mostly up to 45.9 µM
Outline: as §3

[2] = biological target: Nuclear receptor subfamily 1 group I member 2 (Rattus norvegicus) (UniProt Q9R1A7); experiment: qHTS assay for small molecule activators of the rat pregnane X receptor (rPXR) signaling pathway (AID 651751; call rule not given here; note: 0% is about no effect); conditions: rPXR reporter cells, luciferase (One-Glo), 24 h
[3] = qHTS assay for small molecule activators of the human pregnane X receptor (PXR) signaling pathway (AID 720659; call rule not given here; note: 0% is about no effect)
JEG-3 = experiment: Primary qHTS to identify gynecologic anti-cancer compounds using libraries of approved drugs and bioactive compounds (AID 1345084); conditions: Gynecologic cancer cell panel viability, ATPlite luminescence, 48 h; series mostly up to 57.5 µM; note: % is set by controls: 0 for no effect and ±100 for the full control effect; nearly all actives have a fitted effect of over 55% in size
Outline: as §2

SKOV3 = experiment: as above; conditions: Gynecologic cancer cell panel viability, ATPlite luminescence, 48 h; series mostly up to 57.5 µM
Outline: as §2

Nuclear receptor subfamily 1 group I member 2 (Rattus norvegicus), sequence (Q9R1A7 whole entry, looked up): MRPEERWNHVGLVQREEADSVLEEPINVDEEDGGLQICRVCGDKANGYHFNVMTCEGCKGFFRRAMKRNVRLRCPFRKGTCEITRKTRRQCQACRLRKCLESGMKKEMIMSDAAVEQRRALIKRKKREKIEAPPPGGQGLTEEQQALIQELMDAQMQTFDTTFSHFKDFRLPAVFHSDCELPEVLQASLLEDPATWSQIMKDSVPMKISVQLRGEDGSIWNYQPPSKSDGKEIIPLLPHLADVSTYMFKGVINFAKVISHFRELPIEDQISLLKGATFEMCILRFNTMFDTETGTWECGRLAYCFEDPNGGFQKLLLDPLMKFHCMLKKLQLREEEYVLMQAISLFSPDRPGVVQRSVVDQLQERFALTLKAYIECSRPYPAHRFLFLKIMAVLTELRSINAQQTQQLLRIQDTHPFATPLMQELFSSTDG

CN1C(=O)c2ccccc2C1=O
inactive: Potency (UISO) | Potency (WaGa) | Potency (C33A) | Potency (CAOV3) | Potency (CASKI) | Potency (Es-2) | Potency (HeLa) | Potency (Hek293T) | Potency (OV90) | Potency (PA-1) | Potency (Tov-21-G) | Potency (Tov112D) | activity, negative = cell killing ([1]; at 91.6 µM (top of the series), tumour line A) -18.9% | activity, negative = cell killing ([1]; at 91.6 µM (top of the series), tumour line B) -9.87% | activity, negative = cell killing ([1]; at 91.6 µM (top of the series), tumour line D) -20.8% | activity, negative = cell killing ([1]; at 99.2 µM (top of the series), tumour line C) 6.36% | Potency (astro) | max response [2] 0.847% | outcome [3]

Fc1ccc(C(c2ccc(F)cc2)N2CCNCC2)cc1
inactive: Potency (UISO) | Potency (WaGa) | Potency (C33A) | Potency (CASKI) | Potency (Es-2) | Potency (HeLa) | Potency (Hek293T) | Potency (JEG-3) | Potency (OV90) | Potency (PA-1) | Potency (SKOV3) | Potency (Tov-21-G) | Potency (Tov112D)

Cc1ccc(Cl)c(OCC(O)CNC(C)(C)C)c1 (configuration not stated)
inactive: Potency (UISO) | Potency (WaGa) | Potency (C33A) | Potency (CAOV3) | Potency (CASKI) | Potency (Es-2) | Potency (HeLa) | Potency (JEG-3) | Potency (OV90) | Potency (SKOV3)

From PubChem BioAssay (NCATS)
